Here are results for 33 molecules from PubChem BioAssay AID489025 (Southern Research Specialized Biocontainment Screening …, 2010).

Among all 2,300 compounds or so, about 790 (34%) were called active. The list shows a part of the results. Potency and affinity values are given separately. Unmarked numbers belong to inactive results. How the calls were made is not given here.

The assay is described as follows: THP-1 cell cytotoxicity, dose response, cytotoxicity control for non-replicating M. tuberculosis project (AID 489025). The following applies: THP-1 cell viability; series mostly up to 40 µM; viability: at the top concentration.
As to `Cc1cccc(C2=N/C(=C\c3cccnc3)C(=O)O2)c1`, the “viability” value was 117%.

On to `O=C(CCSc1nnc(-c2ccccc2)o1)N1CCOCC1`, for which the “viability” value was 114%.

Consider `Cc1cc(C)cc(OC(=O)c2cccnc2)c1`, for which the “viability” value is 87.5%.

Turning to `O=C(OCn1nnc2ccccc2c1=O)c1ccc(N2CCOCC2)c([N+](=O)[O-])c1`, the “viability” value was 105%.

On to `Cc1[nH]n(-c2ccccc2)c(=O)c1C=Nc1cnc2ccccc2c1`, for which the “viability” value was 103%.

As for `Cc1cc(CN(C)C)c(O)c(C2(C)CCCCC2)c1`, the “viability” value is 108%.

`Cc1cccc(NC(=O)COC(=O)c2cc3ccccc3oc2=O)c1`: the “viability” value is 114%.

On to `O=C1NC(=O)C(=Cc2ccc(-c3ccc(Cl)cc3)o2)C(=O)N1`, for which the “viability” value was 113%.

For `O=C(Oc1c(-c2ccco2)oc2ccccc2c1=O)c1cccnc1`, the “viability” value is 73.6%.

As for `CC(C)Oc1ccc(C(=O)CCN2CCCCC2)cc1`, the “viability” value was 112%.

Turning to `CCOc1ccc(OC(=O)c2ccc3c(=O)n4c(nc3c2)CCC4)cc1`, the “viability” value is 93.9%.

Consider `CCOc1ccc(-c2nc3ccccc3c(=O)o2)cc1`, for which the “viability” value is 116%.

As for `O=C(CCN1CCCCCC1)c1ccccc1`, the “viability” value was 83.7%.

As for `COc1ccc2cc(C(=O)C3CCCN(Cc4ccccn4)C3)ccc2c1` (stereo not drawn), the “viability” value was 88%.

On to `CC(C)COc1ccc(C(=O)CCN2CCCCC2)cc1`, for which the “viability” value is 88.7%.

For the molecule `COc1ccc(C(=O)CCN2CCCCCC2)cc1`, the “viability” value was 75.2%.

`O=C(CCSc1ccccc1)N1CCCC1`: the “viability” value was 109%.

On to `COc1ccc(NCC(=O)N2CCCC2)cc1Cl`, for which the “viability” value is 87.4%.

For `CC1C/C(=N/NC(=O)c2cccc(F)c2)c2ccc(O)cc2C1` (stereo not drawn), the “viability” value is 91.1%.

In the case of `CN1CCN(Cc2cc(C(C)(C)C)c(O)c(C(C)(C)C)c2)CC1`, the “viability” value was 104%.

For the molecule `COc1cc(/C=C2\C(=O)N(c3ccc(S(N)(=O)=O)cc3)N=C2C)ccc1OC(=O)c1ccco1`, the “viability” value was 112%.

For `CCC(C)n1nnc2c(=O)oc3ccccc3c21` (stereo not drawn), the “viability” value is 98.7%.

For the molecule `COc1ccc(OCC(=O)N/N=C2\CCc3ccccc32)cc1`, the “viability” value was 115%.

Take `Cc1ccc(NC(CC(=O)c2ccccc2)C(=O)O)cc1Cl` (stereo not drawn): the “viability” value is 113%.

For `CC(NC(=O)OCc1ccccc1)c1ccccc1` (stereo not drawn), the “viability” value was 76.8%.

As for `O=C(c1cccc2cccc(O)c12)N1CCCCC1`, the “viability” value was 113%.

Turning to `CCc1ccc(C(=O)NC2CCCCC2)s1`, the “viability” value is 101%.

On to `CC(C)(NO)/C(=N\O)c1ccccc1`, for which the “viability” value was 92.4%.

Take `Cc1c(Cl)cccc1NC(=O)C1COc2ccccc2O1` (stereo not drawn): the “viability” value was 110%.

With `O=S(=O)(CCN1CCN(c2ccccn2)CC1)c1ccc(Cl)cc1Cl`, the “viability” value was 107%.

On to `COc1ccc(OC)c(N2C(=O)NC(=O)/C(=C/c3ccc([N+](=O)[O-])s3)C2=O)c1`, for which the “viability” value is 92.7%.

Take `O=C1NC(=O)N(Cc2ccc(F)cc2)C(=O)/C1=C\c1ccc([N+](=O)[O-])s1`: the “viability” value is 77%.

In the case of `O=C1NC(=O)C(=Cc2ccc(Oc3ccc([N+](=O)[O-])cc3)cc2)C(=O)N1`, the “viability” value is 103%.
